The results in this text go back to PubChem BioAssay (NCI).

This is part of a sample that, as a whole, favours compounds with a hit. Of some 83,000 tested, about 20% had one in any assay.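 Percent growth is the endpoint: 0 to 100 indicates growth inhibition (40 means 60% inhibition), 0 means no net growth, and negative values indicate cell death.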 Calls of active or inactive are those of the source.

In one assay the test system is MDA-MB-435 melanoma. Kind of assay: NCI-60 one-dose screen, 48 h (100 = growth as untreated, 0 = no growth, -100 = all killed). Particulars: 1 µM. As to the method:
Growth inhibition of the MDA-MB-435 human Melanoma tumor cell line is measured as a screen for anti-cancer activity. Cells are grown in 96 well plates and exposed to the test compound for 48 hours. Compounds are tested at a single concentration, which is 10^-5 M for most compounds. The reported endpoint is percent growth (GI% or GIPRCNT), where numbers from 0 - 100% represent growth inhibition, and numbers from -100% - 0 represent cell death. For example, a value of 40 represents 60% growth inhibition. A value of 0 means no net growth occurred over the course of the experiment. A value of -40 indicates 40% of cells at the beginning of the experiment died by the end of the experiment. A value of -100 means all cells are dead at the end of the experiment.
NCI-60 Human Tumor Cell Lines Screen was performed using the standard one-dose NCI protocol, which is described in more detail at https://dtp.cancer.gov/discovery_development/nci-60/default.htm.
Compounds with GIPRCNT values below 10 were considered active. Activity score was based on GIPRCNT using the following formula: […]
Score is 0 for GIPRCNT values of 100 or above, 50 for GIPRCNT values of 0, and 100 for GIPRCNT values of -100.
`CC/C(=C(/c1ccc(O)cc1)c1ccc(OCCN(C)C(=O)CCOCCNC(=O)Cc2ccc3c(c2)CN([C@@H]2CCC(=O)NC2=O)C3=O)cc1)c1ccccc1`: the growth was 104% (inactive).

The same assay, now with this note: 10 µM.
For the compound `CC/C(=C(/c1ccc(O)cc1)c1ccc(OCCN(C)C(=O)CCOCCNC(=O)Cc2ccc3c(c2)CN([C@@H]2CCC(=O)NC2=O)C3=O)cc1)c1ccccc1`, the growth is 85% (inactive).

Still in this assay, the particulars now being: 10 µM unless noted.
Consider `Clc1ccc(Nc2nnc(-c3c[nH]c4ccccc34)o2)cc1`, for which the growth is 25% (inactive).
On to `O=C(NNC(=O)c1ccc(OCc2nc3ccc(Cl)cc3[nH]2)cc1)Nc1ccc(Cl)c(C(F)(F)F)c1`, for which the growth is 51.4% (inactive).
The same measure, in the same setting: to `COc1ccc2[nH]c(=O)c(CSc3ccccc3Nc3nccc(-c4ccc(Cl)cc4)n3)cc2c1` belongs 28.3% (inactive); to `O=C(c1ccc(O)cc1)C1[C@H](c2ccccc2Br)[C@@H](c2ccccc2)NC12C(=O)Nc1ccccc12` (stereo not given in full), 12.3% (inactive); to `CN(C)c1nc(NCCNS(=O)(=O)c2ccc(C3=Nc4c(N)nc(N)nc4NC(c4ccc(C(F)(F)F)cc4)C3)cc2)nc(N2CCOCC2)n1` (stereo not given), 44.3% (inactive).
Consider `Cc1ccc(C2CC(c3ccc(NC(=O)Nc4ccccc4)cc3)=NN2c2ccc(S(N)(=O)=O)cc2)cc1` (stereo not given), for which the growth is -91.8% (active).
`S=C(Nc1ccccc1)Nc1ccc(OCc2nc3ccc(Cl)cc3[nH]2)cc1`: the growth is 75.2% (inactive).
As to `CN1CCN(CCS(=O)(=O)Nc2cc(-c3ccc4ncnc(Nc5ccc(F)c(Cl)c5)c4c3)cnc2Cl)CC1`, the growth is 0.425% (active).
As to `OC1CCC(Cn2c(C(F)(F)F)cc3c(Cl)ncnc32)CC1` (stereo not given), the growth was 8.29% (active).
Regarding `Cc1ccc(N=Nc2c(N)nn3c(-c4cc5cc(Br)ccc5oc4=O)ccnc23)cc1`, the growth was 113% (inactive).
Same read-out and setting: in the case of `O=C(Cc1c(-c2ccccc2[N+](=O)[O-])n(-c2ncnc3c2c(-c2ccccc2)c(-c2ccccc2)n3Cc2ccccc2)[nH]c1=O)c1ccc(Cl)c(Cl)c1` it was 2.32% (active); in that of `CCCCNC(=S)Nc1ccc(OCc2nc3ccc(Cl)cc3[nH]2)cc1`, 29.4% (inactive); in that of `CS(=O)(=O)c1ccc(-n2nc(C(=O)NCc3ccccc3)cc2-c2ccc(Cl)cc2)cc1`, 91.7% (inactive).
As for `COc1cc(/C=C/C(=O)c2cnn(-c3cc(=O)[nH]c4ccc(Cl)cc34)c2C)cc(OC)c1OC`, the growth is -9.26% (active).
For `COc1cc(/C=C/C(=O)c2cnn(-c3cc(=O)[nH]c4ccc(C)cc34)c2C)cc(OC)c1OC`, the growth is 1.91% (active).
As to `Cc1ccc(C(=O)Nc2cc(-n3ccnc3C)cc(C(F)(F)F)c2)cc1C#Cc1cnc2cccnn12`, the growth was 3.5% (active).
Take `O=C(N/N=C/c1ccc(-c2cccc([N+](=O)[O-])c2)s1)c1[nH]c2ccc(Br)cc2c1-c1ccccc1`: the growth was 98.3% (inactive).
Still for that read-out and setting: to `O=C1Nc2cc(-c3ccc(NS(=O)(=O)c4ccc(C(F)(F)F)cc4)cc3)ccc2/C1=C/c1ccc[nH]1` belongs 9.69% (active); to `COc1sc(/C=N/NC(=O)c2[nH]c3ccc(Br)cc3c2-c2ccccc2)cc1Br`, -26.5% (active).
Take `N#Cc1c(NC(=O)N2CCOCC2)n(-c2ccc(OC(F)(F)F)cc2)c2cc(F)ccc12`: the growth is 92.4% (inactive).
The same measure, in the same setting: to `O=C(c1ccc(Cl)cc1)C1[C@H](c2ccccc2Cl)[C@@H](c2ccccc2)NC12C(=O)Nc1ccccc12` (stereo not given in full) belongs -82.8% (active).
Same read-out and setting: to `COc1c2c(cc3c1C(CCc1ccccc1)N(C)CC3)OCO2` (stereo not given) belongs 5.73% (active); to `Nc1nn2c(-c3cc4cc(Br)ccc4oc3=O)ccnc2c1N=Nc1ccc(S(N)(=O)=O)cc1`, 78.5% (inactive).
Turning to `O=C1/C(=C/c2cccc3c2OCO3)Cc2c(F)cc(Br)cc21`, the growth is 104% (inactive).
The same measure, in the same setting: to `CC1=C(C(=O)Nc2ccccc2)C(c2cccc(Cl)c2Cl)n2c(nc3ccccc32)N1` (stereo not given) belongs 26.5% (inactive).
Turning to `CCN1C(=O)N(CC)C2NNC(Sc3c(C(=O)O)c4ccccc4n(CC(C)C)c3=O)=NC21` (stereo not given), the growth is -51% (active).
The same measure, in the same setting: to `COc1ccc(N=Nc2c(N)nn3c(-c4ccc([N+](=O)[O-])cc4)ccnc23)cc1` belongs 107% (inactive).
The same measure, in the same setting: in the case of `O=C1c2cccc3c(N4CCN(Cc5ccccc5)CC4)ccc(c23)C(=O)N1c1cccc(-c2nn(-c3ccccc3)cc2-c2nc3ccccc3s2)c1` it was 108% (inactive); in that of `CCOC(=O)/C(F)=C/C1CC1C(c1ccccc1)c1ccccc1` (stereo not given), 84.8% (inactive); in that of `N#Cc1c(-c2ccc(F)cc2)nc(SCc2ccccc2)nc1N1CCNCC1`, -83.6% (active).
With `Cc1ccc(Nc2nnc(-c3c[nH]c4ccccc34)o2)c(C)c1`, the growth is -41.8% (active).
The same measure, in the same setting: to `O=C(CSc1nc2sc3c(c2c(=O)n1-c1ccc(Cl)cc1)CCCC3)N/N=C/C=C/c1ccccc1` belongs -50.1% (active).
As for `COc1ccc(-c2nc3ccccc3n2CC(=O)N=Nc2c(O)[nH]c3ccc(OC)cc23)cc1`, the growth was 26.3% (inactive).
Take `COc1ccc(NC(=O)NN2C(=O)c3ccccc3N(C)C2c2ccc(OC)cc2)cc1` (stereo not given): the growth was 103% (inactive).
On to `COc1ccccc1Nc1nnc(-c2c[nH]c3ccccc23)o1`, for which the growth was -40.8% (active).
As for `O=C(N/N=C/c1occc1Br)c1[nH]c2ccc(Br)cc2c1-c1ccccc1`, the growth was -90.4% (active).
For the compound `COc1ccc(NC2=C(I)C(=O)C(C)=C(C)C2=O)cc1`, the growth was -72.4% (active).
On to `COc1ccccc1NC(=O)N/N=C/c1c[nH]c2ccccc12`, for which the growth is -22.8% (active).
